# Most compounds without a hit are left out; they make up all but 2.2% or so of the library.
# KLF5 inhibitor – KLF5 expression inhibitors, primary screen, DLD-1 cells, luminescence; DLD-1 KLF5 promoter-luciferase reporter; inhibition, % at 5 µM; 290,000 compounds, 0.23% hits;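 active = inhibition above a per-plate limit of that plate's mean compound inhibition plus 3 SD, cut at about 60% in these data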;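 also: 0% = DMSO wells and 100% = LY294002 at 200 µM; higher means less KLF5 promoter-driven luciferase light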
# APP transl inh – inhibitors of APP translation via 5'UTR reporter, primary screen, APP 5'UTR luciferase, SH-SY5Y cells; SH-SY5Y APP 5'UTR-luciferase reporter, luminescence; inhibition, % at 2 µM; 190,000 compounds, 0.82% hits;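 active = inhibition above a set limit, derived from the sample mean plus 3 SD, cut at about 45% in these data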
# IEC-6 tox – cytotoxicity in IEC-6 intestinal epithelial cells, primary screen, cytotoxicity control for KLF5 inhibitor project, cell-based, luminescence | IEC-6 cytotoxicity, luminescence viability | inhibition, % at 5 µM | 290,000 compounds, 0.78% hits | AID 1825, 2009; in the data active = inhibition above about 22%;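 also: 0% = plate median of test compound wells and 100% = cytotoxic reference compound wells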
# aSyn 5UTR inh – MLPCN primary screen, SNCA 5' untranslated region | inhibition, % (tested at 7.5 µM) | alpha-synuclein 5'UTR reporter, inhibitor activity | AID 1813, 2009 | 300,000 compounds, 0.82% hits; in the data active = inhibition above about 60%;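 also: H4 neuroglioblastoma cells stably carrying SNCA 5'UTR luciferase fusion; 0% = DMSO wells and 100% = positive control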
# BaF3 tox – parental Ba/F3 cell viability inhibition, counter-screen for JAK2V617F inhibitor project, murine pro-B, CellTiter-Glo luminescence. 220,000 compounds, 1.1% hits. AID 1486, 2009. CellTiter-Glo ATP luminescence. inhibition, % at 5.6 µM;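 active = inhibition above a per-campaign cutoff, the mean inhibition of all tested compounds plus 3 SD, cut at about 27% in these data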;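 also: 0% = DMSO wells and 100% = JAK Inhibitor I control wells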
# Ba/F3 V617F tox – reduced viability of JAK2V617F-dependent Ba/F3 cells, primary screen, JAK2V617F inhibitor project, cell-based, Ba/F3 EpoR-JAK2V617F, luminescence. ATP luminescence. inhibition, % at 5.6 µM. 220,000 compounds, 1.1% hits;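 active = inhibition above the campaign mean plus 3 SD over all tested compounds, cut at about 24% in these data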;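 also: cytokine-independent growth of Ba/F3 cells driven by EpoR plus mutant JAK2; 0% = DMSO-treated cells and 100% = JAK inhibitor I control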
# Active calls of the source: *; . = no result shown.
SMILES,KLF5 inhibitor,APP transl inh,IEC-6 tox,aSyn 5UTR inh,BaF3 tox,Ba/F3 V617F tox
O=C1c2ccccc2C(=O)C1c1ccc2ccccc2n1,-20,-129,1,94*,6,0
COCc1c(C(C)C)nc(C(C)C)c(/C=C/[C@@H](O)C[C@@H](O)CC(=O)O)c1-c1ccc(F)cc1,.,.,.,115*,.,.
Cc1oc2c(cc(NS(=O)(=O)c3ccc(F)cc3)c3ccccc32)c1C(=O)O,6,.,-1,10,.,.
Nc1cccc2nc3ccccc3cc12,56,.,22,101*,29*,41*
COC(=O)/C(=C\Nc1ccc(Oc2ccc(F)cc2F)nc1)NC(=O)c1ccccc1,-12,.,2,-1,36*,0
COc1ccc(-c2oc3cc(OC)c(O)c(OC)c3c(=O)c2OC)cc1O,-25,14,10,65*,1,8
Cc1ccccc1Cn1c(O)c(N=NC(=S)Nc2ccccc2F)c2ccccc21,-7,15,-4,73*,2,3
Cc1ccc(NC(=O)Nc2ccc3c(c2)OCO3)cc1F,-182,.,1,-109,.,.
Cc1cccc(C)c1NC(=O)CNC(=O)CCCc1c[nH]c2ccccc12,.,.,.,3,.,.
CC(C)(C)c1ccc(C(=O)Nc2ccc(Cl)cc2)cc1,-93,-126,6,-110,-1,-3
COc1cc2ncnc(Nc3cccc(Cl)c3)c2cc1OC,-32,.,21,.,-1,2
CCCn1c(=N)n(CC(O)COc2ccc(C)cc2)c2ccccc21 (stereo not given),-13,.,-2,-23,4,0
O=[N+]([O-])c1cccc(-c2nnc(-c3ccccc3)o2)c1,-77,-115,-4,68*,5,-2
COc1cc(/C=C2\CCC/C(=C\c3ccc(O)c(OC)c3)C2=O)ccc1O,-25,.,8,-394,.,.
CC(C)c1nnc(NC(=O)CC(C)c2ccccc2)s1 (stereo not given),-48,.,-1,-56,.,.
Cc1cc(C)n(-c2nc3ccccc3c(=O)n2OCC(=O)N(C)C)n1,-15,3,1,5,4,-1
Cc1nc2ccccc2c(C)c1CC(=O)OC(C)C(=O)NC1(C#N)CCCCC1 (stereo not given),.,.,.,1,.,.
CC(=O)Nc1cccc(C(=O)OCC(=O)NNC(=O)c2ccc([N+](=O)[O-])cc2)c1,.,.,.,-5,.,.
Cc1cc2cc(CN(Cc3ccco3)S(=O)(=O)c3c(C)ccc4nsnc34)c(=O)[nH]c2cc1C,-13,4,-1,89*,5,-1
CCn1c(C)c(P(c2ccccc2)c2ccccc2)[n+]2ccccc12,-5,7,-1,17,70*,69*
O=C(c1ccccc1)c1ccc(Cn2cc(CCCO)nn2)cc1,-13,.,7,14,.,.
O=C(c1ccc(-c2nc3ccccc3s2)s1)N1CCOCC1,57,-65,9,100*,7,2
O=C(Cn1ncnn1)OCc1ccccc1Cl,-3,68*,-4,-8,0,-3
O=C(C[N+]1(CC#Cc2ccccc2)CCCCC1)c1ccc(Cl)cc1,-10,-2,9,-3,38*,0
O=C(Cc1ccccc1)Nc1cccc(N2C(=O)C=CC2=O)c1,-6,67*,0,5,4,-1
SMILES,KLF5 inhibitor,APP transl inh,IEC-6 tox,aSyn 5UTR inh,BaF3 tox,Ba/F3 V617F tox
COc1ccc(NC(=O)Cc2nnc(SCC(=O)Nc3ccc(F)cc3)n2C)cc1,14,.,2,-34,.,.
COC(=O)c1cc(C(=O)Nc2nc3ccccc3[nH]2)cc([N+](=O)[O-])c1,-66,.,-4,-162,.,.
CCC(=O)c1ccc(OCC(=O)OCC(=O)N2CCCc3ccccc32)cc1,.,.,.,11,.,.
COc1ccccc1/C=N/Nc1cc(C)nc2ccc(C)cc12,-29,.,0,-30,.,.
Cc1nn(C(C)C(=O)NCCN2CCCC2)c(=O)c2c1sc1ccccc12 (stereo not given),-36,.,0,-3,.,.
C=CCn1c(O)c(N=NC(=S)Nc2ccc(OC)cc2)c2ccccc21,-42,25,8,84*,4,1
COc1cnc(-c2cccc(C(F)(F)F)c2)[nH]c1=O,-9,-5,-6,9,5,-2
COc1cccc(/C=C2\SC(=S)N(CCC(=O)NC3C=CS(=O)(=O)C3)C2=O)c1 (stereo not given),-32,.,-2,-29,.,.
COc1ccc(C(=O)Nc2ccc3ccccc3c2)cc1OC,-190,.,8,-176,.,.
O=C(c1ccc(Br)cc1)c1cc([N+](=O)[O-])ccc1N1CCOCC1,11,88*,12,27,83*,80*
CCCNC(=O)c1ccc(-c2nc3ccccc3s2)s1,-19,-155,2,79*,2,1
O=C(Nc1ccccc1)Nc1cc([N+](=O)[O-])ccc1F,-9,15,1,-12,3,0
COc1ccccc1N1CCN(C(=O)c2ccc(NC(C)=O)cc2)CC1,7,-3,6,1,9,4
Cc1ccnc(N2C(=O)c3cccc4c([N+](=O)[O-])ccc(c34)C2=O)c1,-15,37,-4,-1,36*,6
CCCCn1c(=O)c(C(=O)N/N=C/c2ccc(F)cc2)c(O)c2ccccc21,-21,23,3,-16,80*,-1
CN1/C(=C/C(=O)C2CC2)C(C)(C)c2ccccc21,-7,-16,-3,.,41*,-1
Cc1ccccc1C[n+]1cccc2ccccc21,.,.,.,-19,.,.
CN(C)S(=O)(=O)Oc1ccc(C(=O)Nc2ccc([N+](=O)[O-])cc2)cc1,-9,-44,11,-5,2,1
O=C(CNC(=O)C(c1ccccc1)c1ccccc1)N/N=C/c1cccnc1,-24,.,4,-6,2,1
COc1ccc(C)cc1NS(=O)(=O)c1ccc(NC(=O)CN(c2cc([N+](=O)[O-])ccc2C)S(C)(=O)=O)cc1,7,59*,7,114*,9,6
COC(=O)c1cn(C(=O)c2ccc(C)cc2)c2ccccc12,-42,-2,-1,-36,0,-2
COc1cccc(/C=N/Nc2ccc(S(=O)(=O)O)cc2)c1O,-2,-14,0,-3,3,-4
O=C1C2C3C=CC(C3)C2C(=O)N1CCCCCCN1C(=O)C2C3C=CC(C3)C2C1=O (stereo not given),-43,12,-4,.,7,0
COc1cc(C(=O)NC(=S)N(CCc2ccccc2)CCc2ccccc2)cc(OC)c1OC,-4,6,6,69*,0,0
CC1C(=O)N2CCCc3cc(NC(=O)CC(C)(C)C)cc1c32 (stereo not given),-24,.,-5,26,.,.
CCC(=O)N1c2ccc(S(=O)(=O)N3CCN(c4ccccc4Cl)CC3)cc2CC1C (stereo not given),-10,.,2,11,.,.
Cc1ccc(NC(=O)c2cc(N3C(=O)C=CC3=O)ccc2N2CCOCC2)cc1Cl,1,77*,-5,8,3,-1
CCN(c1ccccc1)S(=O)(=O)c1ccc(OC)c(NC(=O)CNCC(C)O)c1 (stereo not given),-12,-2,-4,20,4,0

# Assay outcomes as filed in PubChem BioAssay.
